From the supplement of paper PMC6522484
Counter-ions that a name gives are not always drawn. ± gives the standard deviation of the averaged measurements.

What follows are compounds tested on DLD1 (assay: TCF/Wnt firefly luciferase reporter signal relative to plate median (fraction of plate median); higher = higher Wnt reporter signal). Conditions: 10 µM; treatment time 24 h; reporter: TCF4/Wnt.
In short: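 Kinase inhibitor library compounds were added at a final 10 µM for 24 h to colorectal cancer cells in 384-well plates, 24 h after seeding. The cells stably expressed lentiviral TCF/Wnt firefly luciferase reporters. Firefly luciferase and CellTiterGlo luminescence came from parallel plates, and each well was normalised to its plate median (webcellHTS2, additive, untransformed), averaged over two independent replicates.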

Compound | TCF/Wnt firefly luciferase reporter signal
OCCn1cc(-c2ccc3c(c2)CC/C3=N\O)c(-c2ccncc2)n1 | 1.45 ± 0.085
Cn1cc(-c2ccc3ncc(Cc4ccc5ncccc5c4)n3n2)cn1 | 0.769 ± 0.21
CNC(=O)c1cccc(-c2ccc3c(N4CCOC[C@@H]4C)nc(N4CCOC[C@@H]4C)nc3n2)c1 | 0.487 ± 0.073
CC(C)(C)Cn1c(N)nc2ccc(-c3[nH]c(C(C)(C)C)nc3-c3ccc(F)cc3)nc21 | 0.969 ± 0.1
C[C@]1(O)C[C@@H](c2nc(-c3ccc4ccc(-c5ccccc5)nc4c3)c3c(N)nccn32)C1 [Linsitinib (OSI-906)] | 1.33 ± 0.23
CCN(CC)CCNC(=O)c1c(C)[nH]c(/C=C2\C(=O)Nc3ccc(F)cc32)c1C [Sunitinib Malate (Sutent)] | 0.87 ± 0.18
COc1cc(Nc2ncc(F)c(Nc3ccc4c(n3)N(COP(=O)(O)O)C(=O)C(C)(C)O4)n2)cc(OC)c1OC | 0.919 ± 0.089
Cc1cc(C(C)Nc2ccccc2)c2nc(N3CCOCC3)cc(=O)n2c1 (centres undefined) | 1.21 ± 0.05
Cn1cc(-c2ccc3nnc(Sc4ccc5ncccc5c4)n3n2)cn1 | 1.19 ± 0.042
N#Cc1c(O)c2c(-c3ccc(-c4ccccc4O)cc3)csc2[nH]c1=O | 0.96 ± 0.2
C#Cc1cccc(Nc2ncnc3cc(OCCOC)c(OCCOC)cc23)c1 [Erlotinib HCl] | 0.73 ± 0.0057
N#CC(=C(/N)Sc1ccccc1N)/C(C#N)=C(\N)Sc1ccccc1N | 1.27 ± 0.064
Nc1cccc(-c2cc3c(Oc4cccc(O)c4)ncnc3[nH]2)c1 | 1.01 ± 0.014
CCOc1cc2ncc(C#N)c(Nc3ccc(F)c(Cl)c3)c2cc1NC(=O)/C=C/CN(C)C [Pelitinib (EKB-569)] | 1.01 ± 0.17
